Measured values as given in PubChem BioAssay AID493231 (Broad Institute, 2011).
Measured potencies and affinities stand elsewhere. Active and inactive are the calls of the source. No rule for the calls is given here.

biological target: Acyl-homoserine lactone acylase PvdQ (Pseudomonas aeruginosa (strain ATCC 15692 / DSM 22644 / CIP 104116 / JCM 14847 / LMG 12228 / 1C / PRS 101 / PAO1)) (UniProt Q9I194); assay: P. aeruginosa PvdQ acylase inhibitors, dose response, biochemical, fluorescence, plate reader and imaging, cherry-picks (AID 493231); details: purified PvdQ acylase, fluorogenic substrate; series mostly up to 10 µM;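 also: more negative values mean stronger inhibition of the acylase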
Sequence (Q9I194 whole entry, looked up): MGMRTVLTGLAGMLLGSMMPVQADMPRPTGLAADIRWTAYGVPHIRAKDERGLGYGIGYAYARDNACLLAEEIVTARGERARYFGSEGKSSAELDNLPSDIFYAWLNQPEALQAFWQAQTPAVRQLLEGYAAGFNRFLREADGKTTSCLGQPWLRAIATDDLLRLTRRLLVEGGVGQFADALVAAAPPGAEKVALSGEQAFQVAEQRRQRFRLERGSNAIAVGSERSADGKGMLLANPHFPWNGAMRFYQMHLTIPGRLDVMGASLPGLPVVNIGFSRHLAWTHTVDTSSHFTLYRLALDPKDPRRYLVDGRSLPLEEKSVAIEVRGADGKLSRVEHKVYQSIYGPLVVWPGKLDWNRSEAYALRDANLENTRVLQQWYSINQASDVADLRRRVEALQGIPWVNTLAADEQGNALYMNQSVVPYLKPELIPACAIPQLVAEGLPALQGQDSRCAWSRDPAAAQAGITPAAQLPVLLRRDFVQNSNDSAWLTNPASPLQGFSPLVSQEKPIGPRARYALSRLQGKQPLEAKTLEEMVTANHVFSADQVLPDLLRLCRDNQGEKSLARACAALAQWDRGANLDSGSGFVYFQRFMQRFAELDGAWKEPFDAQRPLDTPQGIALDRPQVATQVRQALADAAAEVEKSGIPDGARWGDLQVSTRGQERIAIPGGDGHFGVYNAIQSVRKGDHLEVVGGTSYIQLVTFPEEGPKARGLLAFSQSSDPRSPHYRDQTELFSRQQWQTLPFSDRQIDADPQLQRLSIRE

outcome, inactive:
OC(CN1CCOCC1)Cn1c(-c2cccc(Cl)c2)nc2ccccc21 (stereo unspecified)
S=C(NCc1ccc2c(c1)OCO2)Nc1ccc2nsnc2c1
CCOc1ccccc1NC(=S)N1CCC(NC(=O)NC23CC4CC(CC(C4)C2)C3)CC1
COc1ccc(OCCSc2nc3ccccc3n2CCC(=O)O)cc1
CCCc1nc2sc3ccccc3c(=O)c2c(=O)n1Cc1ccccc1
CCOC(=O)/C(C#N)=C/c1c(N2CCCCCC2)nc2ccccn2c1=O
COCCNC(=O)c1cc2nc(-c3ccccc3)cc(C)n2n1
Cc1ncc(CN2CCN(Cc3ccc(F)cc3)C(CCO)C2)s1 (stereo unspecified)
O=c1[nH]c(C2CCN(S(=O)(=O)c3ccc(C(F)(F)F)cc3)CC2)nc2c1nnn2Cc1ccc(F)cc1
O=C(O)CC1S/C(=N/N=C/C=C/c2ccccc2)NC1=O (stereo unspecified)
CCCCNc1c(C(=O)OCC)c(=O)[nH]c2ccccc12
CC1(OC(=O)CCc2ccccc2)C(=O)C=C2C=C(c3ccc(C#N)cc3)N(Cc3ccccc3)C=C2C1=O (stereo unspecified)
CCOC(=O)c1ccc(Nc2ncccc2[N+](=O)[O-])cc1
CC(C)[N+]1=C2C=CC=CC=C2SC12C([N+](=O)[O-])=CC(=[N+]([O-])[O-])C=C2[N+](=O)[O-] (stereo unspecified)
CCOC(=O)C(Oc1ccc(=O)[nH]n1)C(C)=O (stereo unspecified)
O=C(O)c1ccc(N=Nc2c(O)ccc3ncccc23)cc1
CC(=O)N/N=C/c1c(C)[nH]n(-c2ccccc2)c1=O
Cc1cc(NC(=O)Nc2ccc(F)c(Cl)c2)no1
CN(C)C(=O)Nc1ccccc1
COc1ccc(S(=O)(=O)NCCc2ccccc2)c2cccnc12
O=C(/C=C/c1ccc(Cl)c([N+](=O)[O-])c1)c1ccc(O)cc1
COc1cc(NC(=S)NC2CC(C)(C)NC(C)(C)C2)cc(OC)c1
NC(=O)c1ccc(NC(=O)COC(=O)c2n[nH]c3ccccc23)cc1
COc1ccc(Cl)c(NCCC(=O)O)c1
O=C(/C=C/c1ccc(Br)cc1)c1ccco1
CSCCC(NC(=O)c1ccc([N+](=O)[O-])cc1Cl)C(=O)OCC(=O)N(C)C (stereo unspecified)
O=C(/C=C/c1cccs1)Nc1ccncc1
CCN(c1ccccc1)S(=O)(=O)c1cc(C(=O)Nc2ccccc2Cl)ccc1F
CCOC(=O)CC(NC(=O)c1ccco1)c1ccccc1Cl (stereo unspecified)
Cc1nc2ccc(S(=O)(=O)Nc3ccc(-c4nc5cccnc5s4)cc3)cc2s1
Cc1cc(NC(=O)c2ccc(Br)c([N+](=O)[O-])c2)no1
CC(=O)c1ccc(NC(=S)N2CCCC(CO)C2)cc1 (stereo unspecified)
CCOC(=O)c1ccc(N2Cc3ccccc3C2=NC(=O)c2ccncc2)cc1
O=C1CCC(=O)N1CCSC(=S)N1CCSCC1
COc1ccc(OC2CCN(S(=O)(=O)c3ccc(OC)c(OC)c3)CC2)cc1
Cc1ccccc1NC(=O)Cn1nc(-c2ccccc2)nc1-c1ccccc1
